# Reference: PubChem BioAssay (NCATS)
# Records with an inconclusive call do not appear. Entries that show only a call come without a potency. A number with no mark means an inactive call. Active and inactive are the calls of the source. The call rests on the fitted dose curve; in most records, active means well fitted curve in the direction sought with a large enough effect; inconclusive means small, poorly fitted or top-dose-only effect, or another doubt; inactive means no such curve, though single readings can be large; an effect the other way counts as inactive or inconclusive.
# Legend:
# [1] = qHTS Screen of the MIPE 4.0 Collection Against Ewings Sarcoma (TC32) (AID 1259256); further: nearly all actives have a fitted effect of over 45% in size
# Summary of the method: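 Compound titrations go onto adherent log-phase cells 4 h after seeding, incubate 48 h at 37C, then CellTiter-Glo luminescence reports viability relative to DMSO and cell-free controls.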
# [2] = P-glycoprotein substrates identified in KB-8-5-11 adenocarcinoma cell line, qHTS therapeutic library screen (AID 1346987); further: nearly all actives have a fitted effect of over 65% in size; on activity change, negative = cytotoxicity: series mostly up to about 44 µM
# Summary of the method: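 In this qHTS, P-gp-rich KB-8-5-11 cells received library compounds across a concentration range. Viability was quantified by luminescence after 72 h at 37 degree C.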
# [3] = NS1 protein of Zika virus - qHTS assay to identify small molecule inhibitors in human HEK 293 cells (AID 1347053); further: nearly all actives have a fitted effect of over 55% in size; on activity change, negative = inhibition: series mostly up to about 46 µM
# Summary of the method: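 In this cell-based screen, HEK 293 cultures received compound for one hour before Zika MR766 at MOI = 0.5. NS1 was quantified 24 hours later by TR-FRET, normalized to virus-free wells and infected wells.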
# [4] = qHTS of pediatric cancer cell lines to identify multiple opportunities for drug repurposing: Primary screen for TC32 cells (AID 1347089); further: nearly all actives have a fitted effect of over 60% in size
# Summary of the method: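 In the primary qHTS, MIPE compounds were tested at 11 concentrations (0.78 nM to 46 µM) and NPC compounds at 8 (0.59 nM to 46 µM) on TC32 cells for 48 h. CellTiter-Glo luminescence gave viability.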
# [5] = qHTS of pediatric cancer cell lines to identify multiple opportunities for drug repurposing: Primary screen for DAOY cells (AID 1347090); further: nearly all actives have a fitted effect of over 55% in size; on activity change, negative = cytotoxic: series mostly up to about 46 µM
# Summary of the method: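 Eight- or eleven-point concentration series, 48 h treatment at 37 degrees C in growth media; readout CellTiter-Glo luminescence. Potency and efficacy were taken from the concentration-response curves.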
# Potency means the concentration at half of the fitted maximal effect.
compound,measurement,setting,value
Nc1nc(=O)n([C@H]2CSC(CO)O2)cc1F (some centres not stated),Potency,[1],inactive
same,Potency,[2],inactive
same,Potency,[3],inactive
same,Potency,[4],inactive
same,Potency,[5],inactive
CCCCCCCCc1ccc(CCC(N)(CO)CO)cc1,Potency,[1],18.7 µM (active)
same,Potency,[2],23.5 µM (active)
same,Potency,[3],9.35 µM (active)
C[C@]12CC[C@@H]3c4ccc(O)cc4CC[C@H]3[C@H]1CC[C@H]2O,Potency,[1],16.6 µM (active)
same,Potency,[2],7.43 µM (active)
same,Potency,[3],inactive
same,Potency,[4],inactive
same,Potency,[5],18.7 µM (active)
CC[C@@]1([C@@H]2O[C@@H]([C@H]3O[C@@](O)(CO)[C@H](C)C[C@H]3C)C[C@H]2C)CC[C@H]([C@]2(C)CC[C@]3(C[C@H](O)[C@@H](C)[C@@H]([C@@H](C)[C@@H](OC)[C@H](C)C(=O)O)O3)O2)O1,Potency,[1],0.162 µM (active)
same,Potency,[2],0.911 µM (active)
same,Potency,[3],1.29 µM (active)
same,Potency,[4],1.61 µM (active)
O=C(NCc1ccccc1)[C@H](Cc1ccccc1)NC(=O)[C@@H]1O[C@@H]1C(=O)NCCc1ccc(O)cc1,Potency,[1],1.18 µM (active)
same,Potency,[2],inactive
same,Potency,[3],inactive
same,Potency,[4],inactive
Cn1cc(C=CC(=O)c2cccc(F)c2)cc1C=CC(=O)NO,Potency,[1],20.9 µM (active)
same,Potency,[2],inactive
same,Potency,[3],inactive
same,Potency,[4],inactive
COc1ccnc2[nH]cc(C(=O)C(=O)N3CCN(C(=O)c4ccccc4)C[C@@H]3C)c12,Potency,[1],4.18 µM (active)
same,Potency,[2],inactive
same,Potency,[3],inactive
same,Potency,[4],inactive
same,Potency,[5],inactive
CCOc1cc2c(c(F)c1OCC)C(=N)N(CC(=O)c1cc(N3CCOCC3)c(OC)c(C(C)(C)C)c1)C2,Potency,[1],8.33 µM (active)
same,Potency,[2],20.9 µM (active)
same,Potency,[3],inactive
same,Potency,[4],inactive
CC(=O)O[C@H]1C[C@@H]2CC[C@H]3[C@H]4C[C@H]([N+]5(C)CCCCC5)[C@@H](OC(C)=O)[C@@]4(C)CC[C@@H]3[C@@]2(C)C[C@H]1N1CCCCC1,Potency,[1],7.43 µM (active)
same,Potency,[2],inactive
same,Potency,[3],inactive
same,Potency,[4],inactive
CCOC(=O)C1=C(C)NC(=S)NC1c1cccc(O)c1 (configuration not stated),Potency,[1],inactive
same,Potency,[2],4.18 µM (active)
same,Potency,[3],0.332 µM (active)
same,Potency,[4],1.31 µM (active)
same,Potency,[5],0.469 µM (active)
C[C@H](NC(=O)Cc1cc(F)cc(F)c1)C(=O)N[C@H](C(=O)OC(C)(C)C)c1ccccc1,Potency,[1],inactive
same,Potency,[2],18.7 µM (active)
same,Potency,[3],inactive
same,Potency,[4],inactive
Cn1cc(-c2cnn3c(N)c(Br)c([C@H]4CCCNC4)nc23)cn1,Potency,[1],0.187 µM (active)
same,Potency,[2],inactive
same,Potency,[3],0.833 µM (active)
O=C1c2cccc(O)c2C(=O)c2c(O)cc(CO)cc21,Potency,[1],inactive
same,Potency,[2],inactive
same,Potency,[3],inactive
same,Potency,[4],inactive
CCc1cc(C(C)=NOCc2ccc(C3CCCCC3)c(C(F)(F)F)c2)ccc1CN1CC(C(=O)O)C1,Potency,[1],inactive
same,Potency,[2],inactive
same,Potency,[3],inactive
same,Potency,[4],inactive
same,Potency,[5],0.59 µM (active)
C=CCNc1c(O)cc2c(O)c1C[C@@H](C)C[C@H](OC)[C@@H](O)[C@@H](C)C=C(C)[C@H](OC(N)=O)[C@@H](OC)C=CC=C(C)C(=O)N2,Potency,[1],0.264 µM (active)
same,Potency,[2],6.62 µM (active)
same,Potency,[3],inactive
same,Potency,[4],1.65 µM (active)
C[C@]12C=CC(=O)N[C@@H]1CC[C@H]1[C@H]3CC[C@@H](C(=O)Nc4cc(C(F)(F)F)ccc4C(F)(F)F)[C@@]3(C)CC[C@@H]12,Potency,[1],inactive
same,Potency,[2],inactive
same,Potency,[3],inactive
same,Potency,[4],inactive
same,Potency,[5],inactive
CC(C)(C)[C@H](NC(=O)c1ccc(N)c(Cl)c1)C(=O)N1CCC[C@@H]1C(=O)N[C@H](C#N)CC(=O)O,viability (percent of control),[1],127% [at 3.51 µM]
same,"activity change, negative = cytotoxicity",[2],2.87% [at 5.11 µM]
same,"activity change, negative = inhibition",[3],0.927% [at 4.81 µM]
same,"activity change, negative = cytotoxic",[4],10.4% [at 4.81 µM]
COc1cc(OC)cc(-c2ccc3ncc4ccc(=O)n(-c5ccc(N6CCNCC6)c(C(F)(F)F)c5)c4c3c2)c1,Potency,[1],3.32 µM (active)
same,Potency,[2],7.43 µM (active)
same,Potency,[3],11.8 µM (active)
same,Potency,[4],18.6 µM (active)
same,Potency,[5],2.96 µM (active)
O=c1[nH]c(=O)n([C@H]2C[C@@H](O)[C@@H](CO)O2)cc1F,Potency,[1],0.059 µM (active)
same,Potency,[2],1.66 µM (active)
same,Potency,[3],0.833 µM (active)
same,Potency,[4],0.93 µM (active)
Oc1cc2c(cc1O)C1c3ccc(O)c(O)c3OCC1(O)C2 (configuration not stated),Potency,[1],inactive
same,Potency,[2],inactive
same,Potency,[3],inactive
same,Potency,[4],inactive
same,Potency,[5],inactive
CCNC(=O)c1cc2c(-c3cc(OCCN4CCCC4)c(Cl)cc3Cl)nc(N)nc2s1,Potency,[1],0.59 µM (active)
same,Potency,[2],5.26 µM (active)
same,Potency,[3],inactive
same,Potency,[4],3.7 µM (active)
COc1ccc(CCC(=O)c2c(O)cc(O[C@@H]3O[C@H](CO)[C@@H](O)[C@H](O)[C@@H]3O[C@@H]3O[C@@H](C)[C@H](O)[C@@H](O)[C@@H]3O)cc2O)cc1O,Potency,[1],9.35 µM (active)
same,Potency,[2],inactive
same,Potency,[3],inactive
same,Potency,[4],inactive
O=c1c(O)c(-c2ccc(O)c(O)c2)oc2cc(O)ccc12,Potency,[1],20.9 µM (active)
same,Potency,[2],13.2 µM (active)
same,Potency,[3],inactive
same,Potency,[4],inactive
CC(C)c1cc(C(C)C)c(CC(=O)NS(=O)(=O)Oc2c(C(C)C)cccc2C(C)C)c(C(C)C)c1,Potency,[1],inactive
same,Potency,[2],7.31 µM (active)
same,Potency,[3],inactive
same,Potency,[4],inactive
